NS1 function inh: blocks influenza NS1 protein function | Potency, µM (highest dose often 46.1 µM), without a hit: at the top dose activity, positive = more growth | 0.4% of 270,000 active | AID 2326; calls by dose curve; note: potency is the fitted concentration of half-maximal effect; actives are rising curves; nearly all actives have a fitted effect of over 50% in size
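S. cerevisiae expressing influenza A NS1, grown in glucose, washed, then diluted 1:100 into pH 6.0 -URA galactose medium with 23 nl compound. Growth recovery read as OD600; NS1-free strain serves as control.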
CHX counter: affects cycloheximide protein synthesis inhibition readout, counter-screen; cell reporter, cycloheximide protein synthesis inhibition counterscreen; 12% of 300,000 active; max response, %; in the data active = max response mostly above about 13%, no sharp cut-off; inactive = mostly below about 14%; note: read at 38.3 µM for the half of the compounds with a filed dose; 0% is about no effect
AmpC detergent: blocks E. coli AmpC beta-lactamase in detergent assay. P00811. AmpC hydrolysis of nitrocefin, absorbance 480 nm, 0.01% Triton. 0.041% of 370,000 active. Potency, µM (top dose mostly 114 µM), for the others: top-dose activity change, negative = inhibition, most hits filed as inhibitors;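 note: potency is the fitted concentration of half-maximal effect; 0% = no-compound wells and -100% = no-enzyme wells; nearly all actives have a fitted effect of over 25% in size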
Target sequence (P00811 whole entry, looked up): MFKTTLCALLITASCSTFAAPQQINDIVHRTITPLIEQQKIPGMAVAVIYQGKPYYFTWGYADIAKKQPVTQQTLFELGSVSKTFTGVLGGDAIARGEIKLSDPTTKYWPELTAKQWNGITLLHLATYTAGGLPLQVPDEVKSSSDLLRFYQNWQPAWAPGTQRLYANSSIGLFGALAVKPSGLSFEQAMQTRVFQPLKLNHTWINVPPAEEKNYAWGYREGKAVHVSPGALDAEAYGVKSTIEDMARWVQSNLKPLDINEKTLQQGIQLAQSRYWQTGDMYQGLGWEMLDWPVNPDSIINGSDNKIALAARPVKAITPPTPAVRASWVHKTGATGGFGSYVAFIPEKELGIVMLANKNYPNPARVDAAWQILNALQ
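AmpC (5.3 nM in the dispensed reagent) in 20 mM phosphate pH 7.0 with 0.01% (detergent screen) or 0.0001% Triton X-100 was preincubated with compounds for 15 min at room temperature. Nitrocefin was then added from an 800 uM solution, and hydrolysis was followed at 480 nm.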
Shiga toxin inh: blocks Shiga toxin action in Vero cells; Vero cells, Shiga toxin protein synthesis inhibition reporter; inhibition, % at 38.7 µM; 9.2% of 290,000 active; AID 2315; in the data active = inhibition mostly above about 28%, no sharp cut-off; inactive = mostly below about 43%; note: 0% is about no effect
AmpC no deterg: blocks E. coli AmpC beta-lactamase in detergent-free assay; P00811; AmpC nitrocefin hydrolysis, absorbance 480 nm, 0.0001% Triton; Potency, µM (highest dose often 57.1 µM), inactives show at the top dose activity change, negative = inhibition, hits mostly inhibitors; 0.52% of 330,000 active; AID 485341;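 note: potency is the fitted concentration of half-maximal effect; plate controls were no compound for no effect and no enzyme for full effect; nearly all actives have a fitted effect of over 20% in size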
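20 mM phosphate pH 7.0 + 0.01% (detergent screen) or 0.0001% Triton X-100; 5.3 nM AmpC reagent; cpd preinc 15 min RT; nitrocefin (800 uM stock) to start; A480 q20 s × 4 min; Activity was normalised to no-enzyme and no-compound control wells.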
Starred values were filed as active, the others as inactive; i = inactive; ? = inconclusive; · = no result shown; + = active, no number. This excerpt belongs to a sample that is enriched for hits. Unless noted, calls come from the whole dose curve; as a rule, active = well fitted curve in the direction sought with a large enough effect; inconclusive = small, poorly fitted or top-dose-only effect, or another doubt; inactive = no such curve, though single readings can be large; an effect the other way counts as inactive or inconclusive.

SMILES | NS1 function inh | CHX counter | AmpC detergent | Shiga toxin inh | AmpC no deterg
Cc1cc(C)cc(Nc2ccc(C(=O)O)cc2[N+](=O)[O-])c1 | -2% | -3 | -12% | -9 | -27%
CC(C)CCN=CC1=C(O)CC(c2ccccc2)CC1=O (stereo not drawn) | · | 29* | -3% | 53 | 1%
COc1ccc2cc(/C=N/NC(=O)CN(c3ccccc3C)S(=O)(=O)c3ccccc3)c(Cl)nc2c1 | 13% | 0 | -6% | 5 | -27%
COc1cccc(-c2nnc(SCC3CNC(=O)O3)n2-c2ccc(Cl)cc2)c1 (stereo not drawn) | 5% | -2 | -7% | 0 | 146%
O=C(NCc1ccco1)c1cccc(NC(=O)c2ccccc2)c1 | 2% | -1 | -7% | -5 | -19%
CCOc1ccc(-c2nc(CN(Cc3ccccc3)C[C@@H]3CCC(=O)N3)c(C)o2)cc1 | 0% | 8 | 0% | 9 | 50%
Cc1oc2cc3oc(=O)cc(C)c3cc2c1C | -2% | 22* | 2% | 24 | -19%
O=C(CSc1nc2ccccc2[nH]1)NCc1ccc(F)cc1 | · | 6 | 8% | 29 | -24%
N=c1cc(C2(O)CCCCC2)n2c(nc3ccccc32)s1 | -49% | 48* | 3% | 89* | -22%
CN(C(=O)c1ccco1)c1nc(CC(=O)Nc2ccccc2)cs1 | -9% | 18 | 2% | + | -19%
CCOc1ccc(C(=O)NC(C(=O)N2CCC2)C(C)C)cc1 (stereo not drawn) | · | · | 4% | · | 3%
COc1ccc(NCc2nc3ccccc3n2C)cc1 | -9% | 35* | 3% | 66* | -21%
CCC(=O)Nc1cccc(-c2ccc(N3CCN(C)CC3)nn2)c1 | -3% | 16* | ? | 74* | -3%
Cc1cccc(N(C)C(=O)Cn2cnc3nc4c(cc3c2=O)CCCC4)c1 | · | · | -1% | · | ·
CC(=O)Oc1ccc(C(=O)[C@H]2[C@H]3C(=O)N(c4ccc(C)cc4)C(=O)[C@H]3[C@@H]3C=CC=NN32)cc1 | ? | 24* | -9% | 46* | 146%
CCN(CC)S(=O)(=O)c1ccc(/C=C/C(=O)Nc2cccc(F)c2)cc1 | 2% | 33* | -17% | 28 | -29%
CCC(C)(C)NC(=O)c1ccc2c(c1)N(CC(=O)OC)C(=O)C(C)(C)O2 | -1% | 8 | -10% | 5 | 1%
COc1ccc(OCCCC(=O)Nc2nccs2)cc1 | -6% | 13* | 7% | 20 | -21%
CCN(CC)CCOC(=O)c1c(C)oc2ccc(OC)cc12 | 5% | 17 | -14% | 61* | 6%
COc1ccc(Nc2nc3ccccc3n2C)cc1 | 7% | 35* | -6% | 40* | -23%
O=C(CCc1nnc(CCCCc2ccccc2)o1)NCCCc1cccnc1 | 4% | 25 | -8% | 4 | 81%
CN(C)S(=O)(=O)c1cc(NC(=O)C2=COCCO2)ccc1Cl | · | · | ? | · | -10%
Cc1ccc(C(=O)N2CCc3ccccc32)cc1 | -12% | 31* | -9% | 90* | -28%
Cc1ccc(/C=N/Nc2nc(C)cc(C)n2)cc1 | -7% | 14* | 4% | 57* | -6%
N[C@@H](CC(=O)O)C(=O)O | 0% | · | · | · | ·
SMILES | NS1 function inh | CHX counter | AmpC detergent | Shiga toxin inh | AmpC no deterg
Cc1c(NCc2nc3ccccc3[nH]2)c(=O)n(-c2ccccc2)n1C | -17% | 29* | ? | 57 | -34%
CC1Cc2cc(/C(O)=C3/C(=O)C(=O)N(Cc4ccco4)C3c3cccs3)ccc2O1 (stereo not drawn) | 6% | 46* | 1% | 87* | -26%
CC(C)(C)NC(=O)CSc1nnc(NC(=O)c2ccccc2Cl)s1 | · | 12 | -4% | 30 | -19%
O=C(Nc1ccc2c(c1)OCCO2)N1CCN(c2ccc(F)cc2)CC1 | -19% | 38* | 4% | 35* | -8%
CC(=O)Nc1ccc(NC(=O)c2cc(-n3cnnc3)ccc2Cl)cc1 | 4% | -2 | 0% | -19 | -22%
N#Cc1nc(-c2ccccc2F)oc1NCCc1ccccn1 | -10% | 1 | ? | -4 | -8%
O=C(Cc1ccc([N+](=O)[O-])cc1)OCc1c(F)cccc1Cl | -10% | 17* | 1% | 56 | -26%
Cc1ccccc1NC(=O)c1sc2nc(-c3ccncc3)ccc2c1N | · | · | 9% | · | ·
C/C(CC(=O)NCc1ccccc1)=N\NC(N)=S | · | 6 | -4% | -4 | -15%
COC(=O)c1cc(-c2ccc(Br)cc2)n[nH]1 | -12% | 29* | -1% | 41* | -11%
O=[N+]([O-])c1ccc(C(O)CSC(=S)N2CCCCC2)cc1 (stereo not drawn) | 3% | 46* | -6% | 83* | -24%
COc1cccc(-c2cc(C(=O)Nc3ccc(F)cc3)[nH]n2)c1 | · | · | 10% | · | ·
COc1cc(C(=O)OCC(=O)N2CCOCC2)c([N+](=O)[O-])cc1OC | 7% | -3 | -9% | -5 | -12%
COc1cccc(C(=O)Nc2ccccc2F)c1 | -1% | 30* | 6% | 98* | -7%
O=C(COC(=O)/C=C/c1ccc2c(c1)OCO2)Nc1ccc(S(=O)(=O)N2CCCC2)cc1 | 6% | -2 | -2% | 14 | -36%
Cn1cc(SCC(=O)Nc2ccc3c(c2)OCCO3)c2ccccc21 | -35% | 24* | ? | 63* | -8%
COc1ccc(-c2cc(C(=O)NN)[nH]n2)cc1 | 22% | 22* | -1% | + | -21%
Nc1c(-c2nc(-c3cccs3)no2)nnn1-c1ccccc1Cl | · | · | 14% | · | ·
O=C(CN1C(=O)CCc2cc(S(=O)(=O)N3CCOCC3)ccc21)Nc1cccc(Cl)c1 | · | · | -4% | · | ·
CCOC(=O)N1CCN(C(=O)CNC(=O)c2nn(-c3ccc(OC)cc3OC)c(=O)c3ccccc23)CC1 | 1% | 25* | -1% | 31* | 92%
Cc1ccc(CN(C)C(=O)C2CCC(=O)N(CCc3ccccc3)C2)o1 (stereo not drawn) | 14% | 20* | ? | 31* | 34%
Cc1ccc(C(=O)Nc2ncc(C)s2)s1 | -11% | 17* | -8% | 42 | -18%
COC1CCCN(Cc2nc(Cc3ccccc3F)no2)C1 (stereo not drawn) | 5% | 11 | 4% | 4 | -7%
O=C(CN1C(=O)c2ccccc2Sc2ccc(C(=O)N3CCOCC3)cc21)Nc1ccc(Cl)cc1F | · | · | 1% | · | ·
OC(COc1ccccc1)CN1CCOCC1 (stereo not drawn) | 7% | -1 | -6% | 9 | -9%
SMILES | NS1 function inh | CHX counter | AmpC detergent | Shiga toxin inh | AmpC no deterg
CC(=O)Nc1ccc(Nc2ncnc3c2cnn3-c2ccccc2)cc1 | 9% | 41* | 5% | 50* | -20%
Cc1cc(C)nc(SCC(=O)Nc2ncc(Cc3cccc(Cl)c3)s2)n1 | 16% | -1 | -10% | -13 | 2.8µM*
O=[N+]([O-])c1ccc(CSc2nc3ccccc3[nH]2)cc1 | 5% | 35* | -5% | 38* | -32%
O=[N+]([O-])CC(=Nc1ccc(Cl)cc1)N/N=C\c1oc(O)c2ccccc12 | 0% | 21* | -5% | 48 | -56%
O=C(NCCC(=O)N1CCCC1)c1ccccc1Cl | 4% | 18* | -3% | 19 | 31%
O=C(CS(=O)(=O)c1ccccc1)c1cc2cc(F)ccc2oc1=O | 14% | 50* | 0% | 45* | -52%
CCCCN(CC)C(=O)CSc1nc2n[nH]c(C)c2c(=N)n1-c1ccc(CC)cc1 | · | · | -2% | · | ·
COc1ccc(C(=O)c2c(N)c(C(=O)Nc3cccc(OC)c3)c3ccccn23)cc1 | · | · | 19% | · | ·
